# PubChem BioAssay (NCI)
# This is part of a sample that, as a whole, favours compounds with a hit. Of some 83,000 tested, about 20% had one in any assay.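 Cell lines were cultured in 96-well plates, exposed to a single compound concentration, and assessed for percent growth 48 hours later.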 A number with no mark means an inactive call. The source made the active and inactive calls. How the source made its calls: active means growth percent below 10; inactive means the rest.
# What was measured:
# Experiment in all cases: NCI-60 one-dose screen, 48 h (100 = growth as untreated, 0 = no growth, -100 = all killed)
# SR leukemia = conditions: 10 µM unless noted
# RPMI-8226 leukemia = conditions: 10 µM unless noted
# OVCAR-8 ovarian = conditions: 10 µM unless noted
# OVCAR-5 ovarian = conditions: 10 µM unless noted
# OVCAR-4 ovarian = conditions: 10 µM unless noted
# SK-OV-3 ovarian = conditions: 10 µM unless noted
# IGROV1 ovarian = conditions: 10 µM unless noted
# OVCAR-3 ovarian = conditions: 10 µM unless noted
# NCI/ADR-RES ovarian = conditions: 10 µM unless noted
# T-47D breast = conditions: 10 µM unless noted
# BT-549 breast = conditions: 10 µM unless noted
# MDA-MB-435 melanoma = conditions: 10 µM unless noted
# SW-620 colon = conditions: 10 µM unless noted
# MCF7 breast = conditions: 10 µM unless noted
# HCT-116 colon = conditions: 10 µM unless noted
# HCC-2998 colon = conditions: 10 µM
# KM12 colon = conditions: 10 µM unless noted
SMILES,growth (SR leukemia),growth (RPMI-8226 leukemia),growth (OVCAR-8 ovarian),growth (OVCAR-5 ovarian),growth (OVCAR-4 ovarian),growth (SK-OV-3 ovarian),growth (IGROV1 ovarian),growth (OVCAR-3 ovarian),growth (NCI/ADR-RES ovarian),growth (T-47D breast),growth (BT-549 breast),growth (MDA-MB-435 melanoma),growth (SW-620 colon),growth (MCF7 breast),growth (HCT-116 colon),growth (HCC-2998 colon),growth (KM12 colon)
C/C(=N\NC(=O)Cn1c(-c2ccc(S(C)(=O)=O)cc2)nc2ccccc21)c1ccc(Cl)cc1,87.9%,87.1%,80.9%,106%,100%,94.9%,92.6%,96.6%,103%,81.3%,85%,97.4%,101%,82.9%,83.1%,106%,95.6%
O=C(O)c1ccc2c(c1)nc(Nc1cccc(Cl)c1)c1ccncc12,-11.3% (active),10.6%,5.65% (active),10.6%,-2.42% (active),-27.1% (active),-22.2% (active),2.03% (active),5.81% (active),-22.1% (active),-5.65% (active),5.4% (active),6.63% (active),5.91% (active),3.79% (active),15.1%,11.5%
CCc1cc2c(cc1N1CCC(N3CCOCC3)CC1)C(C)(C)c1[nH]c3cc(C#N)ccc3c1C2=O,-3.84% (active),15.7%,-11.3% (active),-8.72% (active),-50.9% (active),-22.5% (active),-41.6% (active),4.44% (active),-1.18% (active),-26.7% (active),-19.3% (active),5.08% (active),2.54% (active),13.8%,-7.97% (active),5.22% (active),4.1% (active)
NC(=O)c1c(OCc2c(F)cc(Br)cc2F)nsc1NC(=O)NCCCCN1CCCC1,-34.4% (active),-26.3% (active),19.4%,-14.8% (active),-41.6% (active),52.2%,-32.4% (active),-34.1% (active),20.2%,-45.1% (active),-51.2% (active),-58.9% (active),-60.5% (active),1.88% (active),-37.9% (active),-13.8% (active),-4.19% (active)
COc1cc2ncnc3c2cc1OCCCCCN(C)Cc1ccc(Br)cc1N3,21.6%,64.1%,41.9%,50.1%,42%,-4.09% (active),-8.59% (active),46.9%,46.7%,4.78% (active),60.6%,72.3%,47.7%,56.9%,33.2%,68%,58.9%
C#Cc1cccc(Nc2ncnc3cc(OC)c(OCCCCCCC(=O)NO)cc23)c1,1.46% (active),-14.9% (active),-21.5% (active),-8.42% (active),6.28% (active),-58.2% (active),-41.3% (active),-19.9% (active),14.4%,-24.4% (active),-7.81% (active),-28.1% (active),-22.6% (active),8.28% (active),-27.4% (active),-53.5% (active),5.62% (active)
CC[C@@H]1C(=O)N(C)c2cnc(Nc3ccc(C(=O)NC4CCN(C)CC4)cc3OC)nc2N1C1CCCC1,-20.7% (active),-40.6% (active),21.4%,17.3%,35.3%,-64.3% (active),-0.189% (active),13.1%,24%,-7.47% (active),17.5%,2.22% (active),12.3%,7.63% (active),0.114% (active),-28.6% (active),12.9%
O=C(Nc1cccc(Cl)c1)Nc1ncc(CCNc2ncnc3ccsc23)s1,19.3%,7.45% (active),1.53% (active),64.6%,24.6%,47.5%,36%,38.3%,9.39% (active),-16.9% (active),0.164% (active),12.5%,62.6%,11.8%,17.9%,80.1%,11.4%
CN(C)CCOC(=O)Nc1nc2ccc(Sc3ccccc3)cc2[nH]1,22%,19.2%,39.4%,59.8%,73.4%,33.6%,44.9%,22.8%,18.1%,22.6%,48.4%,-54.2% (active),23%,22.7%,30.9%,61.3%,20.8%
C/C(=C(/c1ccc(Cl)cc1)c1ccc(OCCN2CCCC2)cc1)c1ccccc1,7.27% (active),42.8%,88.1%,64.7%,91.7%,121%,65.9%,91.8%,77.6%,72.4%,73.4%,55.1%,51.4%,33.8%,47.4%,84.7%,25.6%
CC(C)Nc1cc(-c2c[nH]c(C(=O)N[C@H](CO)c3cccc(Cl)c3)c2)c(Cl)cn1,23.9%,21.8%,35%,19.5%,42.2%,23.3%,18.4%,75.9%,47.9%,34.7%,57.3%,21.7%,20.6%,27.9%,15.7%,-10.9% (active),18.7%
COc1cc2c(Oc3ccc4[nH]c(C)cc4c3F)ncnc2cc1OCCCN1CCCC1,84.3%,110%,97.1%,78.4%,74%,82.1%,46.6%,87.4%,88.5%,82.5%,85.5%,99.6%,102%,89.8%,89.3%,102%,96.7%
Cc1cc(-c2cc(OC(=O)c3ccccc3)ccc2Cl)cc2nnc(Nc3ccc(OCCN4CCCC4)cc3)nc12,0.433% (active),74.4%,68.6%,81%,-40.5% (active),52.6%,69.4%,86.3%,110%,91.8%,110%,-70.6% (active),105%,3.92% (active),55.5%,109%,90.5%
Cn1cc(-c2[nH]c3cc(NC(=O)[C@H](N)C4CCCCC4)cc4c3c2C=NNC4=O)cn1,-15.7% (active),-18.1% (active),-29.5% (active),13%,20.9%,6.78% (active),-27.4% (active),-13% (active),49.7%,-9.81% (active),-73.7% (active),-33.9% (active),-31.8% (active),-12.1% (active),-76% (active),32.6%,2.52% (active)
Cc1cn(-c2cc(NC(=O)c3ccc(C)c(Nc4nccc(-c5cccnc5)n4)c3)cc(C(F)(F)F)c2)cn1,8.24% (active),37.9%,42.6%,57%,51.8%,119%,-44.4% (active),92.6%,31.6%,45.6%,24.2%,-11.9% (active),60%,12.8%,42.6%,63.8%,30%
CC1(COc2ccc3c(c2)ncn3-c2ccc3cccc(N4CCC(N)CC4)c3n2)COC1,-6.81% (active),0.988% (active),3.53% (active),10.3%,29.2%,54.2%,22.7%,37.2%,51.5%,81.7%,43.1%,65.5%,1.95% (active),-10.1% (active),-45.6% (active),31.2%,6.35% (active)
CNC(=O)c1cc(COc2nnc(Nc3ccc(Cl)cc3)c3ccoc23)ccn1,61.3%,89.9%,14.3%,23.5%,-38.4% (active),-60.8% (active),24.7%,46.6%,15.2%,15.2%,29.8%,73.2%,108%,48.1%,35.5%,94.3%,53.8%
